# Results published in PubChem BioAssay.
# Active and inactive are the calls of the source.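 Rule for the calls, unless noted: active = inhibition of the reporter signal at or above 50%; inactive = inhibition below 50%.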
# How the values were obtained:
# [1] = inhibitors of TNFa-induced NFkB p65 translocation, primary screen, imaging, HUVEC, MLSMR starter and 10KST1 sets (AID 438;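 active = inhibition above 20% together with a positive visual image hit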;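 note: compound added about 3h40 before a 20 min TNFalpha stimulation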;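 for inhibition: signal is the nuclear over cytoplasmic p65 intensity ratio per well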); conditions: HUVEC TNFa-induced p65 nuclear translocation; cell count: measured here: nuclei count (cytotoxicity indicator), at 2.08 µM; inhibition: at 2 µM, stronger effect = higher value, 0% TNFa-plus-vehicle, 100% no-TNFa wells
# [2] = reduction of polyQ htt aggregates in cells – imaging, exon1htt(103Q)mCFP cells, high-content imaging, primary screen (AID 483;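 active = visual image review flags a hit and inhibition of aggregation exceeds 20%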;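 note: compound exposure lasted 3 days before fixation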;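 for nuclei count: percent of the per-plate median nuclei count of sample wells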); conditions: exon1htt(103Q)mCFP cell line, aggregate imaging, at 2 µM; inhibition of aggregation: stronger effect = higher value; nuclei count: measured here: cell count, toxicity
# [3] = endothelial E-selectin expression blockers – imaging, HUVEC, immunofluorescence, MLSMR starter and 10KST1 sets, primary screen (AID 487;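 active = visually confirmed hit in the image check and inhibition above 20%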;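 for inhibition: signal is fraction of cell area covered by stained E-selectin grains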;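 for nuclei count: 100% = median nuclei count of all wells on the same plate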); conditions: HUVEC TNFalpha-induced E-selectin immunofluorescence imaging, at 2 µM; inhibition: stronger effect = higher value; nuclei count: measured here: cell number, toxicity
# [4] = biological target: Voltage-gated potassium channel subunit beta-2 (Rattus norvegicus) (UniProt P62483); assay: inhibitors of rat Kvbeta2 reductase activity – biochemical, NADPH fluorescence, primary screen (AID 622;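 active = fluorescence slope higher than the sample average by over 3 SD, cut at about -0.22 in these data, passing the limit was not always enough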;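 note: slope of raw intensity against log time taken from 70 to 1610 s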); conditions: recombinant KvBeta, 4-cyanobenzaldehyde reduction, at 10 µM, stronger effect = higher value
# Chain of Voltage-gated potassium channel subunit beta-2 (Rattus norvegicus) (P62483 whole entry, looked up): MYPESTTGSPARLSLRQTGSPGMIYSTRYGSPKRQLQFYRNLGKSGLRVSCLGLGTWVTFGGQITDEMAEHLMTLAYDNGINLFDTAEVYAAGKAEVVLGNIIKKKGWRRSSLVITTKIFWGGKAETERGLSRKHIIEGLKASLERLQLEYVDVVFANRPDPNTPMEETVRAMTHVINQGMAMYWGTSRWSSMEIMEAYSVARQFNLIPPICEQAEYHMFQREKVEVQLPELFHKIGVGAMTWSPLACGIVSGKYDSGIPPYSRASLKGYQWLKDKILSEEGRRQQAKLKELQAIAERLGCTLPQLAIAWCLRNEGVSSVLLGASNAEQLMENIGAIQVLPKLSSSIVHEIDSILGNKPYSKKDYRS
# [5] = biological target: Voltage-gated potassium channel subunit beta-2 (Rattus norvegicus) (UniProt P62483); assay: enhancers of rat Kvbeta2 NADPH turnover – biochemical, NADPH fluorescence, primary screen (AID 623;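 active = NADPH fluorescence slope more negative than the mean of all samples by about 3 SD, 99.7% confidence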;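 note: fluorescence intensity change per second fitted from 20 to 320 s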); conditions: Recombinant KvBeta, NADPH fluorescence decrease slope, 10 min; at 10 µM; stronger effect = lower value
# [6] = biological target: Alpha-2C adrenergic receptor (Homo sapiens) (UniProt P18825); assay: compounds altering alpha2C-coupled GIRK flux – cell-based, HEK293 alpha2C/GIRK1/2, thallium flux, primary screen (AID 624;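 active = fluorescence slope after compound addition differing from the mean of all screened samples at 99.7% confidence, in either direction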;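 note: slope of fluorescence ratio to pre-addition baseline per second over 15 to 24 s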); conditions: thallium flux BTC fluorescence, at 10 µM, actives lie on both sides
# Chain of Alpha-2C adrenergic receptor (Homo sapiens) (P18825 whole entry, looked up): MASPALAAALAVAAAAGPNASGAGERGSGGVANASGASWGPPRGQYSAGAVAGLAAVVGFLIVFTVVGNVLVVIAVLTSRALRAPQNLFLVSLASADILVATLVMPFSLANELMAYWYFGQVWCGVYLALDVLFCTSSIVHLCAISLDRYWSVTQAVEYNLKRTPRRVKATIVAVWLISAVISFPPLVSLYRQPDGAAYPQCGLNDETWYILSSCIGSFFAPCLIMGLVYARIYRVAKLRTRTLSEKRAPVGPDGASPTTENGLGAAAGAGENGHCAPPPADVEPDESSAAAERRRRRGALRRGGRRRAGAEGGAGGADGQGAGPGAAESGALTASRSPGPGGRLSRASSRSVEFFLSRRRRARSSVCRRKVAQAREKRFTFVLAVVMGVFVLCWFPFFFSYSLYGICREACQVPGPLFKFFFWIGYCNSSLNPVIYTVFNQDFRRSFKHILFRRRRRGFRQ
# [7] = blockers of RIG-like receptor reporter activation – cell-based, Sendai virus stimulus, luciferase, 10K MLSCN set, TLR/RLR signaling modifier project, primary screen (AID 602276;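 active = inhibition at or above 50% at 10 µM; inactive = inhibition below 50%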;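 note: firefly luciferase from ISG56 promoter only with Renilla not read in this screen; 0% = Sendai virus plus DMSO and 100% = medium plus DMSO without virus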); conditions: HEK293 RL24 IRF3 luciferase reporter, at 10 µM, stronger effect = higher value
# [8] = TLR3 IRF3 reporter activation blockers – cell-based, poly I:C stimulus, luciferase, 10K MLSCN set, primary screen (AID 602277); conditions: HEK293-TLR3 RL24 IRF3 luciferase reporter, at 10 µM, stronger effect = higher value
Compound,cell count [1],inhibition [1],inhibition of aggregation [2],nuclei count [2] [%],inhibition [3],nuclei count [3] [%],fluorescence slope [4],NADPH fluorescence slope [5],slope [6],inhibition [7],inhibition [8]
Cc1ccc(S(=O)(=O)NCC(=O)N(CC(=O)NCc2ccccc2)CC2CCCO2)cc1 (centres undefined),341,-16.5% (inactive),14.8% (inactive),107,-31.2% (inactive),170,-0.599 (inactive),1.2e-05 (inactive),0.00602 (inactive),12.2% (inactive),15.3% (inactive)
Cn1c(=O)c2c(nc(SCCCC#N)n2Cc2ccccc2F)n(C)c1=O,601,4.5% (inactive),-13.6% (inactive),109,-51% (inactive),119,-0.416 (inactive),-2.8e-05 (inactive),0.00541 (inactive),12.9% (inactive),36.5% (inactive)
O=C(O)c1ccc(COc2c(F)c(F)cc(F)c2F)cc1,611,-0.8% (inactive),27.2% (inactive),102,-50.1% (inactive),107,-0.453 (inactive),-1.9e-05 (inactive),0.00642 (inactive),8.32% (inactive),8.92% (inactive)
O=C(NC1CC1)c1ccc(S(=O)(=O)NCC2CCCCC2)cc1,535,-8% (inactive),18.7% (inactive),102,-58.9% (inactive),112,-0.508 (inactive),2.4e-05 (inactive),0.00635 (inactive),3.23% (inactive),5.07% (inactive)
CCOc1ccc(Cc2nn[nH]n2)cc1,663,-3.2% (inactive),10.3% (inactive),90.5,-38.6% (inactive),141,-0.47 (inactive),-0.000245 (inactive),0.00563 (inactive),9.13% (inactive),16.7% (inactive)
Cc1noc(/C=C/N(C)C)c1S(=O)(=O)N1CCCC(C(=O)NCCC2=CCCCC2)C1 (centres undefined),518,0.9% (inactive),-2.1% (inactive),105,-25.3% (inactive),115,-0.548 (inactive),-1.2e-05 (inactive),0.00579 (inactive),1.59% (inactive),-0.365% (inactive)
O=C(CSc1ncnc2c1cnn2-c1ccccc1)Nc1ccccc1,316,2.4% (inactive),8.4% (inactive),106,-42% (inactive),115,-0.493 (inactive),-1.4e-05 (inactive),0.00569 (inactive),13.5% (inactive),23.8% (inactive)
CC(=O)Nc1nc(=S)ss1,568,-7.2% (inactive),1.3% (inactive),60.9,-28.4% (inactive),120,-0.486 (inactive),-2.6e-05 (inactive),0.00751 (inactive),10.3% (inactive),14.9% (inactive)
COc1cccc(CN2CCN(C(=O)CC(C)C)CC2)c1,448,2.2% (inactive),-3.8% (inactive),118,-45.8% (inactive),132,-0.241 (inactive),2.2e-06 (inactive),0.00544 (inactive),10.5% (inactive),4.9% (inactive)
c1cn(C23CC4CC(CC(C4)C2)C3)cn1,362,0.8% (inactive),-9.2% (inactive),108,45.7% (inactive),110,-0.489 (inactive),-5.6e-05 (inactive),0.00411 (inactive),11.8% (inactive),16.7% (inactive)
CC1CCc2nn(CC(=O)N3CCN(C(=O)c4ccco4)CC3)cc2C1 (centres undefined),758,-8.5% (inactive),-12% (inactive),112,-41% (inactive),107,-0.585 (inactive),-5.6e-05 (inactive),0.0063 (inactive),6.35% (inactive),25.7% (inactive)
COc1ccc(C(=O)N2CCN(S(=O)(=O)c3cc(Cl)ccc3OC)CC2)cc1,398,7.3% (inactive),-29.4% (inactive),64.6,-74.2% (inactive),106,-0.368 (inactive),-2.2e-05 (inactive),0.00259 (inactive),16.1% (inactive),18% (inactive)
CC(=O)OC1c2ccccc2C(=O)N1c1ccccc1C (centres undefined),590,9% (inactive),-20.1% (inactive),85.9,-51.8% (inactive),115,-0.586 (inactive),-1.7e-05 (inactive),0.00543 (inactive),10.3% (inactive),22.9% (inactive)
COCCN(CC(=O)NCc1ccccc1)C(=O)CCC(=O)Nc1ccccn1,663,-4.4% (inactive),6.3% (inactive),86,38.3% (inactive),117,-0.506 (inactive),-2.7e-05 (inactive),0.00555 (inactive),19.1% (inactive),19.4% (inactive)
